The record followed here is PubChem BioAssay AID743446 (Broad Institute, 2014).

Measured potencies and affinities stand elsewhere. Calls of active or inactive are those of the source. The rule behind the calls is not given here.

The experiment is described as follows: HEK293 cell cytotoxicity, dose response, cytotoxicity control, plate reader, cherry-picked samples (AID 743446). To be noted: stronger effect = lower value; at 26 µM unless noted.
As for `OC[C@H]1[C@@H](c2ccc(-c3ccc(F)cc3)cc2)[C@@H]2CN(Cc3ccccn3)CCCCN12`, the max activity is -12.3% (inactive).

Consider `CC1CN(C(=O)c2cccc(S(=O)(=O)Nc3cc(Cl)ccc3Cl)c2)CC(C)O1` (centres undefined), for which the max activity was 5.34% (inactive).

With `O=C(c1ccc(F)cc1)N1CC(=O)N2[C@@H](CO)[C@@H](c3ccc(C#CC4CCCC4)cc3)[C@@H]2C1`, the max activity is 32.7% [at 6 µM] (inactive).

Turning to `COc1ccc(-n2sc3ccc(F)cc3c2=O)cc1`, the max activity is -22.4% [at 0.05 µM] (inactive).

Turning to `C[C@H](CO)N1C[C@H](C)[C@H](CN(C)C(=O)Cc2ccccc2)OCCCC[C@H](C)Oc2ccc(NC(=O)Nc3ccc(C(F)(F)F)cc3)cc2C1=O`, the max activity is 12.5% [at 3 µM] (inactive).

In the case of `C[C@@H]1CN([C@@H](C)CO)C(=O)c2cccc(NC(=O)c3ccc(-c4nccs4)cc3)c2O[C@@H]1CN(C)C(=O)Nc1ccc(C(F)(F)F)cc1`, the max activity was -9.8% (inactive).

Regarding `C[C@H](CO)N1C[C@H](C)[C@@H](CN(C)S(=O)(=O)c2cccs2)Oc2c(cccc2N(C)C)C1=O`, the max activity is 11.4% [at 6 µM] (inactive).

In the case of `Cc1ccc(S(=O)(=O)N2CCCc3nc(-c4ccc(F)cc4)ccc32)cc1`, the max activity is 43.2% [at 12 µM] (inactive).

Take `CSc1nnc(NC(=O)c2ccc3c(c2)OCO3)s1`: the max activity was -9.38% [at 12 µM] (inactive).

As to `C[C@H](CO)N1C[C@H](C)[C@H](CN(C)C(=O)Nc2ccc(C(F)(F)F)cc2)OCCCC[C@H](C)Oc2ccc(NC(=O)NC3CCCCC3)cc2C1=O`, the max activity was 66% (inactive).

Consider `CN1c2ccc(-c3ccc(F)cc3)cc2[C@H]2[C@H](CCN2C(=O)Nc2ccc(F)cc2)[C@H]1CO`, for which the max activity was 39.2% [at 1.6 µM] (inactive).

As for `c1ccc(-n2cnnc2SCc2cn3cccnc3n2)cc1`, the max activity is 82.5% [at 0.8 µM] (inactive).

Regarding `O=c1c2c(nc3cc(-c4ccc(F)cc4)[nH]n13)CCCC2`, the max activity was -12.8% (inactive).

Take `Cc1ccc(C(=O)CN2C(=O)c3ccccc3S2(=O)=O)cc1`: the max activity is 11.6% [at 3 µM] (inactive).

Consider `Cc1cc(Cl)ccc1OCCCC(=O)Nc1cc(S(=O)(=O)N2CCOCC2)ccc1N1CCOCC1`, for which the max activity was -21.8% [at 0.1 µM] (inactive).

Turning to `CC(=O)c1c(C)[nH]c(C(=O)CN2C(=O)NC(C)(c3ccc(C)cc3)C2=O)c1C` (centres undefined), the max activity was 39.5% (inactive).

As to `C[C@H]1CCCCO[C@@H](CN(C)C(=O)Nc2ccc3c(c2)OCO3)[C@@H](C)CN([C@@H](C)CO)C(=O)c2cc(NC(=O)NC3CCCCC3)ccc2O1`, the max activity is 26.2% [at 23.5 µM] (inactive).

Turning to `O=C(c1ccccc1)N1CCSc2sccc2C1=O`, the max activity is 36.7% (inactive).

`CCn1c2ccccc2c2cc(CNCc3ccc(OC)cc3OC)ccc21`: the max activity is -98.9% (inactive).

In the case of `COc1ccc(-n2ncc3c(N(C)C4CCCCC4)ncnc32)cc1`, the max activity is 31.2% [at 0.05 µM] (inactive).

For `CC(C)c1ccc2c(c1)C(N1CCNCC1)Cc1ccc(F)cc1S2` (centres undefined), the max activity is -119% (inactive).

In the case of `Cc1cc(C(=O)CSc2nnc3ccccn23)c(C)n1-c1ccccc1`, the max activity is -21.9% (inactive).

In the case of `CCCNC(=O)Nc1ccc2c(c1)C(=O)N(C)C[C@H](OC)[C@H](C)CN(Cc1ccc(-c3ccccn3)cc1)[C@@H](C)CO2`, the max activity was 32.1% [at 0.75 µM] (inactive).

Turning to `Cc1ccc(S(=O)(=O)Nc2ccc3c(c2)C(=O)N([C@H](C)CO)C[C@@H](C)[C@H](CN(C)S(=O)(=O)c2cccs2)OCCCC[C@@H](C)O3)cc1`, the max activity is -17.3% [at 12 µM] (inactive).

Turning to `COc1ccc(OCC(=O)Nc2nccs2)cc1`, the max activity was 15.2% [at 1.6 µM] (inactive).

On to `Cc1ccccc1OCC(=O)Nc1cccc(C(=O)O)c1`, for which the max activity was 6.54% (inactive).

`O=C(O)c1cccc(-c2noc(-c3cccc(Cl)c3)n2)c1`: the max activity is 9.55% (inactive).

As to `COc1ccc(C(=O)CN2C(=O)c3ccccc3S2(=O)=O)cc1`, the max activity was -13.3% [at 0.05 µM] (inactive).

With `CCOc1ccc(C(=O)Nc2cccc(C(=O)O)c2C)cc1Cl`, the max activity is 26.7% (inactive).

For `COc1ccc(-c2noc(CCC(=O)N3CCN(c4ccc(Cl)cc4)CC3)n2)cc1`, the max activity was 26.2% [at 12 µM] (inactive).

`O=C(Nc1cccc(-c2ccc(N3CCCCC3)nn2)c1)C(F)(F)F`: the max activity was -33.5% [at 3 µM] (inactive).

As to `CCCn1c(C)cc(C(=O)CN2C(=O)c3ccccc3S2(=O)=O)c1C`, the max activity was -16% [at 3 µM] (inactive).

In the case of `CC(C)(C)NC(=O)c1cccc(NC(=O)c2ccc3c(c2)C(=O)N(C(C)(C)C)C3=O)c1`, the max activity is 27.3% [at 0.195 µM] (inactive).

Consider `CO[C@H]1CN(C)C(=O)c2ccc(NC(=O)C3CC3)cc2OC[C@@H](C)N(C(=O)Cc2ccccn2)C[C@H]1C`, for which the max activity was 22% [at 1.6 µM] (inactive).

For `COc1ccc2nc(NC(=O)c3ccccc3F)sc2c1`, the max activity is 34.9% [at 3 µM] (inactive).

For the compound `CCCCN(Cc1ccccc1)S(=O)(=O)c1cc2c(cc1Br)CC(C)N2C(C)=O` (centres undefined), the max activity was 18.2% [at 0.38 µM] (inactive).

Regarding `Oc1ccc(-c2csc(-c3cccnc3)n2)c(O)c1`, the max activity is -34.3% (inactive).

For `C[C@@H]1CN([C@H](C)CO)C(=O)c2cc(C#CCN(C)C)cnc2O[C@@H]1CN(C)C(=O)CN1CCOCC1`, the max activity is 12.9% [at 0.195 µM] (inactive).

Take `N#Cc1cccc(-c2ccc([C@@H]3[C@H](CO)N4CCCCN(C(=O)Nc5cccc(F)c5)C[C@@H]34)cc2)c1`: the max activity is 4.74% [at 12 µM] (inactive).
